About 83,000 compounds went through this panel and 20% of them were active in at least one assay; those are over-represented in the sample as a whole.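 Values shown are percent growth following 48 h exposure of cells in 96-well plates to a single concentration of compound; below 10 was considered active.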 Activity calls are given as the source filed them.
Test system: HL-60(TB) leukemia
Assay: NCI-60 one-dose screen, 48 h (100 = growth as untreated, 0 = no growth, -100 = all killed)
Settings: 10 µM unless noted
Description: Growth inhibition of the HL-60(TB) human tumor cell line is measured as a screen for anti-cancer activity. Cells are grown in 96 well plates and exposed to the test compound for 48 hours. Compounds are tested at a single concentration, which is 10^-5 M for most compounds. The reported endpoint is percent growth (GI% or GIPRCNT), where numbers from 0 - 100% represent growth inhibition, and numbers from -100% - 0 represent cell death. For example, a value of 40 represents 60% growth inhibition. A value of 0 means no net growth occurred over the course of the experiment. A value of -40 indicates 40% of cells at the beginning of the experiment died by the end of the experiment. A value of -100 means all cells are dead at the end of the experiment.
NCI-60 Human Tumor Cell Lines Screen was performed using the standard one-dose NCI protocol, which is described in more detail at https://dtp.cancer.gov/discovery_development/nci-60/default.htm.
Compounds with GIPRCNT values below 10 were considered active. Activity score was based on GIPRCNT using the following formula: […]
Score is 0 for GIPRCNT values of 100 or above, 50 for GIPRCNT values of 0, and 100 for GIPRCNT values of -100.

Compound | growth
COc1ccc(/C=N/Nc2ccnc3cc(Cl)ccc23)cc1Cl | -37.5% (active)
COc1ccc(/C(=N\N=C(N)N)c2ccc(Cl)cc2)cc1OC | 44.9% (inactive)
NS(=O)(=O)c1ccc(Nc2cc(-c3ccccc3)nc(SCC(=O)c3ccccc3)n2)cc1 | 106% (inactive)
COc1cccc(N2CCN(C3=C(Cl)C(=O)c4ncccc4C3=O)CC2)c1 | 9.82% (active)
COc1cc(C(C)=C(c2ccc(OCCN(C)C)cc2)c2ccc(OCCN(C)C)cc2)ccc1F | 105% (inactive)
COc1ccc(CCOc2cc3c(cc2OC)CCN(C(=O)NCc2cocn2)C3c2ccc(C)cc2C)cc1 (stereo not given) | 5.9% (active)
O=C(Nc1cccc(C(F)(F)F)c1)N1CCN(c2cc(-c3cn(-c4ccccc4)nc3-c3cccc(O)c3)ccn2)CC1 | 20.9% (inactive)
c1ccc(-c2n(Cc3ccc4ccccc4c3)c3c4ccccc4c4ccccc4c3[n+]2Cc2ccc3ccccc3c2)cc1 | -61.4% (active)
C#C[C@]1(O)CC[C@H]2[C@@H]3CC=C4c5sc(-c6cccc(F)c6)nc5CC[C@]4(C)[C@H]3CC[C@@]21C | 79.6% (inactive)
O=C1C(SCc2ccccc2)=C(Cl)CN1c1ccc(Cl)cc1 | 44% (inactive)
Cc1ccc(-n2cc(/C=C/C(=O)c3ccc(O)cc3)c(-c3ccc(S(C)(=O)=O)cc3)n2)cc1 | 27.5% (inactive)
O=C(/C=C1\C=CN(CCCCO)c2ccccc21)n1ccc2ccccc21 | 114% (inactive)
CCOP(=O)(OCC)OC[C@]12CCC(C)(C)C[C@H]1C1=CC[C@@H]3[C@@]4(C)CC[C@H](OP(=O)(OCC)OCC)C(C)(C)[C@@H]4CC[C@@]3(C)[C@]1(C)CC2 | 8.99% (active)
COc1cccc(/C=C(/C)c2ccc3cccc(OC)c3[o+]2)c1O | 99.7% (inactive)
CS(=O)(=O)c1nccc(-c2c(-c3ccc(F)c(OCCc4ccc(F)cc4)c3)nc3sccn23)n1 | -12.1% (active)
CCN(CC)c1ccc(C=O)c(OCc2cn(CC(=O)Nc3ccc(Cl)cc3)nn2)c1 | 69.7% (inactive)
CC(=O)N1N=C(c2cccc(-n3cccc3)c2)CC1c1cccc(F)c1 (stereo not given) | 108% (inactive)
CCCCCCN1C=C/C(=C\C(=O)n2ccc3ccccc32)c2ccccc21 | 24.7% (inactive)
COc1ccc(/C(=N\NC(N)=S)c2ccc(Cl)cc2)cc1OC | 13.2% (inactive)
CCCN1C=C/C(=C\C(=O)n2ccc3ccccc32)c2ccccc21 | 87.4% (inactive)

Compound | growth
COc1ccc(-c2nc3cc(Cl)c(Cl)cc3n2CC(=O)N=Nc2c(O)[nH]c3ccccc23)cc1 | 92.5% (inactive)
COc1ccc(/C=N/NC(=O)CSc2nc(-c3cnccn3)cc(-c3cccs3)c2C#N)cc1 | 93.8% (inactive)
COc1ccc(-c2cc(-c3ccc(Cl)cc3)nc3nc(N)nn23)cc1 | 72.2% (inactive)
CN(C)C(=O)c1cc(-c2ccc3ncnc(NCc4ccccc4)c3c2)cnc1N | 116% (inactive)
CN1CCN(c2ccc3c(c2)nc(NNC(=O)c2ccncn2)c2cccn23)CC1 | 10.4% (inactive)
CC(C)NC(=O)c1cc(-c2ccc(NC(=O)Nc3ccc(F)cc3)cc2)nc2cccnc12 | 105% (inactive)
COc1ccc2[nH]cc(-c3cc(N)n4nc(-c5c[nH]c6ccc(OC)cc56)cc4n3)c2c1 | -46.1% (active)
Clc1cccc(/C=N/Nc2nc(N/N=C/c3cccc(Cl)c3)nc(N3CCOCC3)n2)c1 | -9.74% (active)
[Cl][Ru].c1ccc(-c2cccc(-c3ccccn3)n2)nc1.c1ccc(-c2ccnc3c2ccc2c(-c4ccccc4)ccnc23)cc1 | -10.5% (active)
N#Cc1c(-c2cccs2)cc(-c2cnccn2)nc1SCC(=O)N/N=C/c1ccc(Cl)cc1 | 110% (inactive)
CC(=C(c1ccc(OCCN2CCCC2)cc1)c1ccc(OCCN2CCCC2)cc1)c1ccc(Cl)cc1 | -53.7% (active)
Clc1ccc(N/N=c2/oc3ccccc3cc2-c2cc3ccccc3[nH]2)cc1 | 88.7% (inactive)
O=C(CCN1C(=O)/C(=C/c2ccccc2)SC1=S)N1CCOCC1 | 89.3% (inactive)
CC1(C)C=Cc2cc(/C(N)=N/C(N)=N/c3nc4ccccc4s3)ccc2O1 | 72.9% (inactive)
C=C(C=O)[C@@H]1CC[C@]2(C)[C@H](CC=C3[C@H]4[C@@H](C)[C@H](C)CC[C@]4(C(=O)OC)CC[C@]32C)[C@@]1(C)CCC#N | -25.2% (active)
COc1ccc(C2CC(c3cccc(Nc4nc(Cl)nc5cc(OC)c(OC)cc45)c3)=Nc3c(N)nc(N)nc3N2)cc1 (stereo not given) | 47.4% (inactive)
O=C(Nc1ccc(N=Cc2c(O)[nH]c3ccccc23)cc1)Nc1ccc(S(=O)(=O)Nc2ncccn2)cc1 | 117% (inactive)
COc1cc(/C=C/C(=O)c2cc(OC)c(OC)c(OC)c2)ccc1Oc1nc(NCCO)nc(N2CCOCC2)n1 | -5.23% (active)
Cc1ccc(S(=O)(=O)c2nc(-c3ccc(F)cc3)oc2S(C)(=O)=O)cc1 | 62.4% (inactive)
CC(=O)O[C@@H]1[C@@H]2O[C@H]2[C@@](C)(O)C(=O)[C@@H](C)C/C=C/[C@H]2[C@@H]3O[C@]3(C)[C@@H](C)C3[C@H](Cc4ccccc4)NC(=O)[C@@]312 (stereo not given in full) | 58.2% (inactive)

Reference: PubChem BioAssay (NCI)
